Laboratory results published in PubChem BioAssay AID1794844 (National Center for Advancing Translational Sciences (NCATS), 2023).
Out of some 2,800 compounds screened, fewer than 10 were called active. Another 7% or so got no clear call; they are omitted. The call rests on the fitted dose curve; in most records, active means well fitted inhibition curve with a large enough effect; inconclusive means small, poorly fitted or top-dose-only effect; inactive means no such curve, though single readings can be large or run the other way. A selection follows. Where a call stands in place of a potency, no number is given.
Potency means the concentration at half of the fitted maximal effect.

These compounds were tested against Metallo-beta-lactamase type 2 (Klebsiella pneumoniae) (UniProt C7C422) (assay: qHTS to identify inhibitors of the New Delhi Metallo-beta-lactamase (NDM): Nitrocefin screen against the machine-based learning selections.). Details: NDM-1 enzyme, nitrocefin hydrolysis, absorbance 485 nm; series mostly up to 38.4 µM.
Chain of Metallo-beta-lactamase type 2 (Klebsiella pneumoniae) (C7C422 whole entry, looked up): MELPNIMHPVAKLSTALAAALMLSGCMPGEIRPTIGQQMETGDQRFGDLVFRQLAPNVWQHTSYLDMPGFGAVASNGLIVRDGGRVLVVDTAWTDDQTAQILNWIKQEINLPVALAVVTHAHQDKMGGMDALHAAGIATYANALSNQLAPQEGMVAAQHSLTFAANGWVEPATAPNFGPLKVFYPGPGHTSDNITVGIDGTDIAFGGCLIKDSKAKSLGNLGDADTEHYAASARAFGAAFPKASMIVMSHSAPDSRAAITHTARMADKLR
From the text: Assay Submitter (PI): James Inglese Ph.D., Patricia Dranchak Ph.D., Mahesh Aitha Ph.D. Assay Development and Screening Technology Laboratory (ADST) National Center for Advancing Translational Sciences (NCATS), Rockville, MD National Institute of Health (NIH), Bethesda, Maryland The metallo-beta-lactamases (MBL) are a main antibiotic resistance mechanism evolved by bacteria. There is an urgent clinical need for MBL inhibitors to mitigate this growing threat. To support a machine-based learning study, qHTS has been used to experimentally test inhibitors identified by prediction tools.
PROTOCOL TABLE (as described by Inglese et al., 2007) SEQUENCE No. (e.g., 1, 2, 3, etc.); […] (e.g., enzyme, Incubation, Reagent, etc.); VALUE; DESCRIPTION Primary Screen 1; NDM-1; 4 uL of 3 nM enzyme [2 nM final] in 50 mM HEPES (pH 7.0), 1 uM […], 0.01% Tween20; Use BioRaptr to dispense into two sets of Aurora black, clear bottom high base 1536-well plates 2; Compounds; 23 nL; Use Pin Tool (Wako) to transfer DMSO control and library compounds in DMSO 3; Incubate; >30 min 4a; Reagent; 2 uL of 50 uM nitrocefin [16.7 uM final] to one set of assay plates 4b; Reagent; 2 uL of 150 uM meropenem [50 uM final] to second set of assay plates 5a; Incubate; 15 min 5b; Incubate; 30 min 6a; Detector; Absorbance at 485 nm (bandwidth = 5 nm, 25 flashes/well) on Tecan Infinity 6b; Detector; Absorbance at 300 nm (bandwidth = 5 nm, 25 flashes/well) on Tecan Infinity NOTES (numbers refer to sequence above) 1; Column 1 of each plate received assay buffer without enzyme and columns 2-48 received enzyme for a final assay concentration of 2 nM. 2; Control plate contained DMSO in columns 1, 2, 3, and 4. 3; Compound interaction with enzyme. 4; Nitrocefin and meropenem substrates were prepared in the same assay buffer as step 1 for a final assay concentration of 16.7 uM and 50 uM, respectively, and added to all wells across respective sets of assay plates. 5; Default reader settings were applied for absorbance read at 485 nm (nitrocefin) or 300 nm (meropenem), bandwidth = 5 nm, 25 flashes/well. References: Inglese J, Shamu CE, Guy RK. 2007. Reporting data from high-throughput screening of small-molecule libraries. Nat Chem Biol. doi:10.1038/nchembio0807-438 Yasgar A, Shinn P, Jadhav A, Auld D, Michael S, Zheng W, Austin CP, Inglese J, Simeonov A. 2008. Compound Management for Quantitative High-Throughput Screening. J Lab Autom 13:79 - 89. doi:10.1016/j.jala.2007.12.004
`O=C(O)[C@]12CCCN[C@@H]1CCN(Cc1cnc(-c3ccccn3)nc1)C2` was tested, and the Potency was “inactive”. In the case of `Cc1ccc2nc(C)cc(C(=O)N3CCC(c4cc(CC(=O)O)[nH]n4)CC3)c2c1`, the Potency is reported as 9.45 µM (active). For `C[C@@H]1CN(C(=O)Cn2ccc(=O)[nH]c2=O)C[C@@]1(O)C1CCC1`, the Potency was “inactive”. With `Cc1ccc(C(=O)NC2CCN(c3ccc(F)cc3)C2=O)s1` (stereo unspecified) the Potency was “inactive”. `CC(C)NC(=O)N1CCN(C(=O)N2CCOCC2)[C@@H](C(=O)N[C@H](Cc2c[nH]c3ccccc23)C(N)=O)C1` was tested, and the Potency was “inactive”. `COc1ccccc1C(O)c1nc(Nc2ccc(C(C)C)cc2)n[nH]1` (stereo unspecified) was tested, and the Potency was “inactive”. In the case of `CCCNC(=O)NC[C@H]1O[C@@H]2C[C@@H](CC(=O)N3CCC(F)(F)C3)O[C@@H]2[C@@H]1O`, the Potency is reported as “inactive”. In the case of `Nc1ccc(-c2ccc(OCCn3ccnc3)cc2)cn1`, the Potency is reported as “inactive”. `Cc1[nH]c2ccc(C(=O)N3CC[C@@](C)(O)[C@@H](O)C3)cc2c1C` was tested, and the Potency was “inactive”. For `CC(C)Cc1cc(C(=O)N2C[C@H](C3CC3)[C@@H](N)C2)n(C)n1`, the Potency was “inactive”. In the case of `CN1CCOc2c(C(=O)NCc3cccnc3)cc(-c3ccccc3O)cc21`, the Potency is reported as “inactive”. With `O=C(C[C@@H]1CCNC[C@@H]1Cc1cc(CC2CCCCC2)on1)NC1CC1` the Potency was “inactive”. With `CS(=O)(=O)N1CC(C(=O)Nc2ccc(N3CCOCC3)cc2)C2(CCCCC2)C1` (stereo unspecified) the Potency was “inactive”. `COc1ccc(CC2(CO)CCN(c3nccc(N)n3)CC2)cc1` was tested, and the Potency was “inactive”. For `COc1ccc(OC)c(CNC(=O)Cc2cccn2-c2ccc(C)cc2)c1`, the Potency was “inactive”. `O=C1Cc2c(-c3cccc(O)c3)n[nH]c2CN1CC1CC1` was tested, and the Potency was “inactive”. In the case of `COc1ncccc1C(=O)N1CCc2c(nc(-c3cccnc3)[nH]c2=O)C1`, the Potency is reported as “inactive”. `c1cncc(CNc2cc(-c3cnc4ccccc4n3)c3cc[nH]c3n2)c1` was tested, and the Potency was “inactive”. In the case of `COc1ccc(CN2CCOc3ccc(C(=O)NCc4ccc(C)cc4)cc3C2)c(OC)c1`, the Potency is reported as “inactive”. `CCN(CC)Cc1nc(C2(O)CCN(C)CC2)cs1` was tested, and the Potency was “inactive”. With `COc1ccc(OC)c(CN2CCC3(CC2)Nc2ccccc2NC3=O)c1` the Potency was “inactive”. In the case of `COc1ccccc1C(O)c1nc(Nc2ccc(Cl)cc2)n[nH]1` (stereo unspecified), the Potency is reported as “inactive”. For `CCn1cnnc1CC1CCN(C(=O)NC)C1` (stereo unspecified), the Potency was “inactive”. With `CC(=O)N1CC[C@H](c2nc3cc(C)ccc3o2)C1` the Potency was “inactive”. `CCOC(=O)C[C@@H]1C[C@@H](C(C)C)[C@H](CNC(=O)c2ccc(C#N)cc2)C=C1C` was tested, and the Potency was “inactive”. For `CS(=O)(=O)N1CCC(C2CCN(C(=O)Cc3cccc(F)c3)C2)CC1` (stereo unspecified), the Potency was “inactive”. `CCN(CC)C(=O)C[C@@H]1c2nc(NC(=O)N3CCOCC3)sc2C[C@@H]2[C@](C)(CO)[C@H](O)CC[C@]21C` was tested, and the Potency was “inactive”. `COc1ccc2c(c1)nc1n2[C@@H](CNC(=O)c2ccncc2)COC1` was tested, and the Potency was “inactive”. With `CCC(C)NC(=O)CC1Sc2ncccc2N(C)C1=O` (stereo unspecified) the Potency was “inactive”. For `CCC1=C(C(=O)OC)C(c2ccccc2OC)N2C(CC(=O)N3CC(C)OC(C)C3)=CSC2=N1` (stereo unspecified), the Potency was “inactive”. With `Cc1cccc(CN2CCCC3(CCN(Cc4cccc(O)c4)C3)C2)c1` (stereo unspecified) the Potency was “inactive”. In the case of `CC(=O)N1CCN(C(=O)C[C@@H]2c3nc(NC(=O)C4CCCCC4)sc3C[C@@H]3[C@](C)(CO)[C@H](O)CC[C@]32C)CC1`, the Potency is reported as “inactive”. `CC(C)NC(=O)C[C@@H]1C[C@H]2O[C@H](CNCc3ccccc3Cl)[C@@H](O)[C@H]2O1` was tested, and the Potency was “inactive”. With `Clc1cccc(-c2cnc([C@@H]3COCCN3Cc3cnc[nH]3)[nH]2)c1` the Potency was 13.7 µM (active). For `NCCc1cccc(CN2CCCC(COc3ccccc3F)C2)c1` (stereo unspecified), the Potency was “inactive”. For `CC(=O)N1CCN(c2cc(-c3noc([C@@H]4CCCN4Cc4ccccc4C)n3)ccn2)CC1`, the Potency was “inactive”. For `Cn1ccc2c(C(=O)NCCc3cnc[nH]3)nc(-c3cccnc3)cc21`, the Potency was “inactive”. `CNC(=O)[C@H]1C[C@H](Oc2cccnc2)CN1S(=O)(=O)c1ccc(OC)cc1` was tested, and the Potency was “inactive”. `Cc1ccc(NC(=O)N[C@@H]2C=C(C(=O)N[C@H](CC(C)C)C(N)=O)C[C@@H](O)[C@@H]2O)cc1` was tested, and the Potency was “inactive”. With `Cc1cccc(C)c1-c1nc(C(=O)NCCc2ccc(Cl)cc2)n2ccccc12` the Potency was “inactive”. `CC[C@H]1CN(C(=O)NC(C)C)CC[C@H]1CC(=O)N(C)CCC#N` was tested, and the Potency was “inactive”. In the case of `O=C(Cc1ccccc1)Nc1ccnn1C1CCN(Cc2ccc3cccc(F)c3n2)CC1`, the Potency is reported as “inactive”. For `O=C(c1ccc2ncccc2c1)N1CCC2(CC1)Nc1ccccc1NC2=O`, the Potency was “inactive”. In the case of `O=c1ncn(Cc2ccccc2)c2ccc(-c3ccc(O)c(F)c3)nc12`, the Potency is reported as “inactive”. `c1ccc(-c2nnc3ccc(NC4CCC4)nn23)nc1` was tested, and the Potency was “inactive”. `Cc1nc(C(=O)N2CCC(c3nnc(CN4CCCC4)n3C)CC2)cs1` was tested, and the Potency was “inactive”. In the case of `N#Cc1cccc(CN2CCOC[C@H]2c2ncc(-c3ccccc3)[nH]2)c1`, the Potency is reported as “inactive”. For `Nc1n[nH]c(CNc2cc(-c3ccc(F)cc3)nc3ccnn23)n1`, the Potency was “inactive”. In the case of `C[C@@H](c1ccccc1)N1C(=O)[C@@H]2CN(C(=O)c3ccco3)CCN2C1=O`, the Potency is reported as “inactive”. For `O=c1c2nc(NCc3cccs3)ccc2ncn1Cc1ccccc1`, the Potency was “inactive”. In the case of `Cc1nnc(-c2cc(N3CCN(c4ccccn4)CC3)ccn2)n1C1CCCCC1`, the Potency is reported as “inactive”. `CC[C@H]1CN(C(C)=O)CC[C@H]1CC(=O)NC(C)C` was tested, and the Potency was “inactive”. With `NC(=O)C1CCCN(CCNc2cc(-c3ccccc3)nc3ccnn23)C1` (stereo unspecified) the Potency was “inactive”. `O=C(Cn1ccn2nc3c(c2c1=O)CCCC3)NCc1ccc2c(c1)OCO2` was tested, and the Potency was “inactive”. With `CC(C)C[C@@H]1N[C@H](C(=O)NCCOc2ccccc2)Cc2c[nH]c3cccc1c23` the Potency was “inactive”. `COc1ccc(OC)c(CNC(=O)CC2CCOCC2)c1` was tested, and the Potency was “inactive”. For `O=C(O)CN1CCC[C@]2(C(=O)O)CN(Cc3cccc(O)c3)CC[C@@H]12`, the Potency was 3.35 µM (active). For `COc1cccc(-c2cccc(CCOc3cnc4c(ccn4CC(=O)O)c3)c2)c1`, the Potency was “inactive”. `CC(C)C(=O)N[C@H]1[C@H](O)[C@H](O)C[C@@H]1c1cccnc1` was tested, and the Potency was “inactive”. `CC(C)(O)C#Cc1ccc(C(=O)N2CCC(O)(c3ccccn3)CC2)cc1` was tested, and the Potency was “inactive”. In the case of `OC(c1cccc(C(F)(F)F)c1)c1nc(Nc2ccc(F)cc2)n[nH]1` (stereo unspecified), the Potency is reported as “inactive”.
